D3 ag: agonists of human D3 dopamine receptor; P35462; D3R DiscoveRx beta-arrestin cells, luminescence, 90 min; max activation, %; 410,000 compounds, 0.58% hits; in the data active = max activation above about 30%; note: 0% is about no effect
Target sequence (P35462 whole entry, looked up): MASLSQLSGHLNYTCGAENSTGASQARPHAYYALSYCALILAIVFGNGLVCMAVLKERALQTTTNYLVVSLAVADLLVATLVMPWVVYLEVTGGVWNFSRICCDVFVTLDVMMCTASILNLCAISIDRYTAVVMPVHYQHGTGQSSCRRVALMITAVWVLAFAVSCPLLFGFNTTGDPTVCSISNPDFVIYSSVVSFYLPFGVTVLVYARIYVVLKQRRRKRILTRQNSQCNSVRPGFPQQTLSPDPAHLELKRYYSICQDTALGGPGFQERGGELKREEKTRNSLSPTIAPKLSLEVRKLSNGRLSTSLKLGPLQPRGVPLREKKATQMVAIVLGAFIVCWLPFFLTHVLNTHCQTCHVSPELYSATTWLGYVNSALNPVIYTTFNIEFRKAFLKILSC
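Cells at 1500/well, incubated overnight, then treated with pinned compounds (dopamine as control) for 90 min at 37 degrees C. DiscoveRx reagent added for 30 - 60 minutes at room temperature; luminescence read.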
Giardia kill: kills Giardia lamblia; AID 540267; Giardia lamblia trophozoite viability; activity change, % at 7.66 µM, hits read low; 340,000 compounds, 0.15% hits; in the data active = activity change below about -80%; inconclusive = between about -30% and that limit;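 note: parasites exposed to compound for two days anaerobically before the ATP read; % is set by controls: 0 for no effect and ±100 for the full control effect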
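Trophozoite viability was measured as ATP-dependent luminescence, read 15-30 min after reagent addition. Before that, parasites at 100 cells/well were exposed to compounds for 48 h, anaerobically, at 37 deg C.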
DRD3 antagonist: blocks the human D3 dopamine receptor; 360,000 compounds, 2.5% hits; max response, negative = inhibition, %; AID 652054; D3R cells, DiscoveRx beta-arrestin luminescence, antagonist mode; active compounds read low; P35462; in the data active = max response below about -50%; inconclusive = no clear call, values can overlap the other calls; note: % is set by controls: 0 for no effect and ±100 for the full control effect
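Cells expressing the human receptor were seeded at 1500 cells/well, incubated overnight at 37 degrees C in 5% CO2, then exposed to library compounds with dopamine controls for 90 minutes at 37 degrees C before luminescent detection.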
B2AR arrestin: recruits beta-arrestin to the human beta2-adrenergic receptor | P07550 | beta-arrestin recruitment to beta2AR, cell-based reporter | Potency, µM (series often up to 46.1 µM), inactives show at the top dose activation, usual class: activators | 330,000 compounds, 0.02% hits | AID 492947; active = well fitted activation curve with a large enough effect; inconclusive = small, poorly fitted or top-dose-only effect;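 note: potency is the fitted concentration of half-maximal effect; 0% = DMSO controls and full agonism = EC100 isoproterenol or metaproterenol; nearly all actives have a fitted effect of over 65% in size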
Starred values were filed as active, the others as inactive; u = inconclusive; x = no result shown. This is a sample that favours compounds with a hit; in the whole collection about 2.8% have one here.

SMILES | D3 ag | Giardia kill | DRD3 antagonist | B2AR arrestin
Cc1nc2ccccc2c2oc(C(=O)NCCCN3CCCC(C)C3)cc12 (stereo not drawn) | -17.4 | -6.1 | -77.2* | -0.2%
CC(O)(c1ccccc1)c1nc(-c2cccc(C(=O)O)c2)cs1 (stereo not drawn) | -7.5 | x | -10.3 | x
CCc1ccc(NC(=O)c2sc3nc(C)c(Cl)c(C)c3c2NC(=O)c2ccccc2)cc1 | 0.9 | x | x | x
CCCCCCCCC#Cc1nc(C)ccc1OC | 64.5* | u | 14.8 | 8.0%
Fc1ccc(CN2CCCN(Cc3nc(-c4ccc5c(c4)OCO5)no3)CC2)cc1 | -5.3 | 8.5 | 0.2 | -0.7%
CCc1cccc(C)c1NC(=O)C(CC)Sc1nncn2c1cc1occc12 (stereo not drawn) | -2.3 | x | x | x
Cn1nnc2cc(C(=O)NCc3ccc4c(c3)OCO4)ccc21 | -0.9 | 14.2 | 9.7 | -0.4%
COc1ccc(CN2CCN(CCCc3ccccc3)C(CCO)C2)c(OC)c1 (stereo not drawn) | -14.7 | -10.5 | 1.9 | 0.2%
COc1cccc(NC(=O)CCN2CCN(c3ccccc3)CC2)c1 | 14.9 | x | x | x
O=S(=O)(Nc1cccc(S(=O)(=O)N2CCCCCC2)c1)c1ccccc1 | 32.8* | -3.7 | 2.8 | -0.6%
CSc1ccccc1C(=O)C1CCCN(Cc2c(C)n(C)n(-c3ccccc3)c2=O)C1 (stereo not drawn) | -20.6 | 50.0 | 0.0 | -0.6%
[O-][n+]1c2cc(C(F)(F)F)ccc2c2n1CCN=C2c1ccc(Cl)cc1 | -11.4 | -88.6* | -6.4 | 0.2%
CCN(CC)CCCNc1nc2ccccc2c2[nH]c3ccc(OC)cc3c12 | -8.0 | -84.2* | -0.2 | x
CCC1CC=CC2C1C(=O)N(Cc1ccccc1)C2c1ccc(OC)c(Cl)c1 (stereo not drawn) | x | -25.4 | x | x
CCC(CC)C(=O)Nc1cccc(/C(C)=N/NC(=O)c2ccccc2Cl)c1 | 4.3 | -21.1 | 1.1 | -1.0%
CCC(C)(C)C1CCc2[nH]nc(C(=O)NC3CCCCC3)c2C1 (stereo not drawn) | -44.3 | -28.9 | -62.2* | 0.5%
COc1ccc(OC)c(CN2CCN(Cc3cccc4ccccc34)CC2)c1 | -0.6 | 4.9 | -54.5* | 0.3%
COc1cccc(CNC(=O)c2cc(S(=O)(=O)N3CCCCCC3)cn2C)c1 | 7.1 | x | x | x
Cc1ccc(SCC(Cc2ccccc2)N2CCN(C)CCC2=O)cc1 (stereo not drawn) | x | -28.1 | x | x
COCCCNC(=O)[C@H](Cc1ccccc1)NC(=O)CC[C@H]1O[C@@H](n2ccc(=O)[nH]c2=O)[C@H](O)[C@@H]1O | -8.5 | x | -55.8* | x
O=C(NNc1c2ccccc2nc2ccccc12)c1ccc(O)cc1 | -7.2 | 21.6 | -64.2* | -0.7%
CCOc1cccc(C(=O)Nc2cccc(-c3nnc(-c4ccc(C)cc4)o3)c2)c1 | 5.6 | -1.4 | -25.3 | 0.5%
O=C(OCc1nnc(-c2ccccc2)o1)c1ccc(S(=O)(=O)NCc2ccco2)cc1 | -5.3 | 12.2 | -78.3* | 0.0%
COc1cccc(-c2nn(C)c3sc(C(=O)NCCc4ccc(Cl)cc4)cc23)c1 | 5.3 | x | x | x
Cc1ccc(CN2CCSc3ccc(C(=O)NC4CCN(Cc5ccccc5)CC4)cc32)cc1 | -19.2 | -7.1 | -82.5* | 0.1%
SMILES | D3 ag | Giardia kill | DRD3 antagonist | B2AR arrestin
Cc1ccc(Sc2nnc(Cc3ccccc3)c3ccccc23)cc1 | -60.9 | -4.3 | -50.6* | -1.2%
CC1Cc2ccccc2N1CC(=O)Nc1ccc(N2CCOCC2)cc1 (stereo not drawn) | -2.9 | 7.8 | -7.4 | 0.1%
Cn1c(=O)c2c(nc(N3CCNCC3)n2Cc2cccc3ccccc23)n(C)c1=O | -8.9 | 12.8 | -68.8* | -0.3%
CCc1cccc(OCCN2CCCC2)c1 | -33.8 | -14.7 | -59.6* | -1.4%
c1ccc(CN2CCC3(CC2)Nc2ccccc2CO3)cc1 | 4.0 | 40.8 | -12.4 | -1.1%
CC(CSC(=O)c1ccccc1)C(=O)N1C[C@@H](Sc2ccccc2)C[C@H]1C(=O)O (stereo partly drawn) | -1.1 | x | x | x
CCN(CC)S(=O)(=O)c1cc(NC(=O)CSc2nc3c(cc2C#N)C(=O)CC(C)(C)C3)ccc1C | 33.5* | -4.3 | 11.8 | 0.2%
C=CCn1c(SCC(=O)Nc2ccc3c(c2)OCO3)nnc1-c1ccccc1 | 0.1 | -5.6 | -0.2 | -0.3%
CCN1CCN(C(=S)c2ccc(Cl)c(Cl)c2)CC1 | -5.3 | -1.8 | -51.1* | 0.1%
CC1CN(C)C(C)CC1OC(=O)C(c1ccccc1)c1ccccc1 (stereo not drawn) | -15.7 | -14.6 | -5.3 | x
COc1ccc(OCC(=O)Nc2ccc(N3CCN(C(=O)c4ccco4)CC3)cc2)cc1 | 4.7 | -20.9 | 3.1 | -1.0%
CCc1ccc2nc(N3CCN(C)CC3)c(C#N)cc2c1 | 0.8 | 16.6 | -67.9* | 0.5%
CC1CCCN(CCCNC(=O)c2cc(Sc3ccc(F)cc3)nc3ccccc23)C1 (stereo not drawn) | -41.0 | x | x | x
O=[N+]([O-])c1cccc(OCCN2CCC(Cc3ccccc3)CC2)c1 | -20.8 | 12.3 | -101.7* | -0.8%
CCCc1cc(=O)[nH]c(Nc2cc(Cl)ccc2OC)n1 | -30.3 | x | x | x
CCCCSCCCNC(=O)C1CCC(CNS(=O)(=O)c2c(C)cc(C)cc2C)CC1 (stereo not drawn) | 2.2 | x | x | x
Cc1cccn2c(=O)c(C(=O)N3CCN(c4ccccc4)CC3)cnc12 | -15.7 | x | x | x
c1ccc(SCCN2CCN(c3ccccc3)CC2)cc1 | -7.9 | 22.6 | -102.9* | -0.9%
COc1cccc(NC(=O)NCCCN2CCN(c3ccc(F)cc3)CC2)c1 | -29.9 | 12.2 | -55.9* | 0.6%
Cc1cc(OCCCN2CCC(C(O)(c3ccccc3)c3ccccc3)CC2)ccc1Br | -8.7 | x | -0.5 | x
Cc1ccc(C)c(N2CCN(CCCNC(=O)Cn3cccc3C(=O)c3ccccc3C)CC2)c1 | -8.3 | 11.5 | -56.7* | 0.0%
CCCN1C2CCCC1CC(NC(=O)c1ccc(F)cc1)C2 (stereo not drawn) | -1.9 | -8.4 | 20.8 | -0.2%
Cc1cccnc1C(c1ccc(F)cc1)N(C)C(=O)C1CCN(CCCOc2ccc(F)cc2)CC1 (stereo not drawn) | -20.7 | x | -94.1* | x
CC(NC(=O)COC(=O)c1cc(NS(=O)(=O)c2ccc(Cl)c([N+](=O)[O-])c2)ccc1O)C1CC2CCC1C2 (stereo not drawn) | -3.9 | 8.6 | -60.9* | -0.3%
O=C(NCCc1ccc(Cl)cc1)c1cccn1-c1nnc(N2CCCC2)s1 | 7.1 | x | x | x
SMILES | D3 ag | Giardia kill | DRD3 antagonist | B2AR arrestin
CCc1c(C)c2ccc(OCC(=O)OC(C)C)c(C)c2oc1=O | 40.8* | -19.9 | 56.5 | -0.3%
CCOC(=O)C(CC)Sc1ccc2nnc(-c3ccc(F)cc3)n2n1 (stereo not drawn) | x | 3.4 | x | x
C=C1CCN(C(Cc2ccccc2)C(=O)O)S(=O)(=O)c2ccccc21 (stereo not drawn) | x | 2.5 | x | x
COc1ccc(NC(=O)NCCCN2CCN(c3cc(C)ccc3C)CC2)cc1 | -5.9 | 0.1 | -107.8* | -0.1%
CC1CCN(CCCCOc2cccc(Br)c2)CC1 | -31.7 | 0.4 | u | -0.3%
Oc1ccc(/C=N/N2CCN(c3ccccn3)CC2)cc1 | -9.1 | 6.5 | 1.9 | -0.7%
C[C@H]1C[C@@H]2[C@H]([C@@H](O)C[C@@]3(C)[C@H]2CC[C@]3(O)C(=O)COC(=O)CCC(=O)O)[C@@]2(C)C=CC(=O)C=C12 | 1.5 | x | x | x
CCn1cnc2c1c(=O)n(Cc1cccc(Br)c1)c(=O)n2Cc1ccccc1 | 35.0* | 1.3 | -1.3 | 0.2%
O=C(OCc1ccccc1)c1cccc(-c2nnc(-c3ccccc3)o2)c1 | 37.9* | 14.4 | 25.2 | -0.6%
O=C(CCN1C(=O)C2C3C=CC(C4CC34)C2C1=O)Oc1ccc(Br)cc1 (stereo not drawn) | -9.3 | -7.1 | -14.7 | -0.5%
COc1ccc(-c2nc(-c3ccc(NC(=O)c4ccc(Br)o4)cc3)no2)cc1OC | 37.7* | -2.1 | 60.6 | -0.5%
Cc1cc(C)nc(SCc2csc(N)n2)n1 | 3.7 | 9.4 | -50.9* | -0.5%

Assay outcomes: PubChem BioAssay, National Center for Advancing Translational Sciences (NCATS)
